The values below come from PubChem BioAssay (EPA / NIEHS).

The AC50 is the concentration giving half of the maximal activity seen.

Molecules are shown by their SMILES. Results filed as inconclusive are left out. Activity calls are given as the source filed them. The calls were made as follows: active = hit-call score of the fitted dose curve at least 0.9, where 1 is the maximum; inconclusive = response in the unintended direction; inactive = score below 0.9.

The target of assay [1] is Luciferin 4-monooxygenase (Photinus pyralis) (UniProt P08659). As to the kind of experiment: CCTE_Simmons_QuantiLum_inhib_2: CCTE's Firefly Luciferase Inhibition Assay, Simmons Lab (AID 2283767).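 As to AC50: potency for inhibitors that lower luciferase luminescence relative to DMSO.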 Put shortly:
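Luminescence loss relative to DMSO vehicle defines inhibition; detection reagent containing 150 uM D-luciferin and 147 uM dATP (final, pH 7.8) is injected immediately before each read. Enzyme is preincubated with an 8-point titration (5 nM–87.5 uM final) for 30 min at 37C.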

A short description of assay [2]: ACEA_AR_antagonist_AUC_viability: ACEA Biosciences xCELLigence Real-Time Cell Analysis on Androgen Receptor Antagonism for Viability (AID 2283776).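 Also: hits lower the growth signal relative to DMSO meaning cytotoxicity.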 Put shortly: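 22Rv1 human prostate cancer cells were seeded on electrode plates, monitored overnight, then exposed to eight 1:4 dilutions from 100 uM final. Impedance-based growth kinetics at 80 h gave an AUC viability endpoint normalized to DMSO.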

The nature of assay [3]: ACEA_ER_AUC_viability: ACEA Biosciences xCELLigence Real-Time Cell Analysis on Estrogen Receptor Agonism for Viability (AID 2283782).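 Also: continuous compound exposure with impedance area under curve over 80 h; hit means loss of impedance signal meaning reduced cell growth or viability.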 Put shortly:
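T47D cells preconditioned in phenol red-free RPMI with charcoal-stripped FBS, then dosed with 8-point 1:4 series from 100 uM (up to 0.5% DMSO). Impedance monitored up to ~80 h; area-under-curve loss versus DMSO taken as viability.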

In a further assay the target is AR (gene 367) (UniProt P10275). As to the kind of experiment: ACEA_AR_agonist_80hr: ACEA Biosciences xCELLigence Real-Time Cell Analysis on Androgen Receptor Agonism for Proliferation (AID 2283783).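 Also: hits increase impedance growth signal above DMSO baseline.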 Put shortly:
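Proliferation of 22Rv1 prostate cancer cells tracked by electrical impedance, endpoint taken at 80 hours after dosing. Eight-point 1:4 dilutions from 100 uM maximum final, duplicate; testosterone and MG132 as positive controls, assay media as negative.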

A short description of assay [4]: STM_H9_NormalizedViability: Cytotoxicity Assessment at 120 hours in the Stemina devTOX quickPredict H9 human embryonic stem cell (hESC)-based Assay (AID 2283784). Put shortly: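 Pluripotent H9 cells dosed, fresh medium plus compound q24h → cell layer read by CellTiter-Fluor → RFU blank-corrected, normalized to DMSO 0.1% mean. Loss-of-signal fit, DMSO as baseline.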

A short description of assay [5]: ACEA_AR_agonist_AUC_viability: ACEA Biosciences xCELLigence Real-Time Cell Analysis on Androgen Receptor Agonism for Viability (AID 2283775).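 As to AC50: viability read 80 hours after compound addition.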 Put shortly: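 Real-time impedance tracking of 22Rv1 growth, readings every 5 min for 5 h then hourly; area-under-curve viability endpoint at 80 hours, relative to DMSO. Compounds at eight concentrations, 1:4 steps, top 100 uM, n = 2.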

Assay [6] deals with chicken Androgen Receptor (AR), gene 422165. The assay is described as follows: ATG_chAR_XSP1: Attagene TRANS-FACTORIAL Multi-Species (XSP1) HepG2 Assay for chicken Androgen Receptor (AR) (AID 2283768). Put shortly:
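HepG2 cells transiently transfected with multiplexed GAL4-UAS reporter units expressing chimeric chicken AR-Gal4; 3 nM 6-alpha-fluorotestosterone for partial AR stimulation; 24 h after dosing, reporter mRNA by RT-PCR and capillary electrophoresis, gain-of-signal versus DMSO.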

In assay [7] the test system is frog Androgen Receptor (AR), gene 399456. The assay is described as follows: ATG_frAR_XSP1: Attagene TRANS-FACTORIAL Multi-Species (XSP1) HepG2 Assay for frog Androgen Receptor (AR) (AID 2283770). The protocol: ATG_XSP1_multi-species_TRANS is a cell-based, multiplexed assay created by modifying the existing Attagene TRANS-FACTORIAL system to include a panel of nuclear receptors from some or all the following species: human (Homo sapiens), mouse (Mus musculus), frog (Xenopus laevis), zebrafish (Danio rerio), chicken (Gallus gallus), and turtle (Chrysemys picta). The ECOTOX-FACTORIAL format uses HepG2, a human liver cell line, with measurements taken at 24 hours after chemical dosing in a 24-well plate. Xsp1 included 3 nM 6-alpha-fluorotestosterone to partially stimulate the androgen receptor.ATG_frAR_XSP1 is one of 29 assay components measured or calculated from the ATG_XSP1_multi-species_TRANS assay. It is designed to make measurements of mRNA induction, a form of inducible reporter, as detected with fluorescence intensity signals by Reverse transcription polymerase chain reaction (RT-PCR) and Capillary electrophoresis technology.The assay endpoint ATG_frAR_XSP1 was analyzed in the positive analysis fitting direction relative to DMSO as the negative control and baseline of activity. […] Furthermore, this assay endpoint can be referred to as a primary readout, because this assay has produced multiple assay endpoints where this one serves a reporter gene function. […]

The subject of assay [8] is zebrafish Androgen Receptor (AR), gene 100005148. The assay is described as follows: ATG_zfAR_XSP1: Attagene TRANS-FACTORIAL Multi-Species (XSP1) HepG2 Assay for zebrafish Androgen Receptor (AR) (AID 2283771). Put shortly:
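HepG2 cells were transiently transfected with a zebrafish AR-GAL4 reporter system and partially stimulated with 3 nM 6-alpha-fluorotestosterone. Reporter mRNA was measured after 24 h dosing by RT-PCR with capillary electrophoresis, and gain-of-signal was fitted relative to DMSO.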

The target of assay [9] is zebrafish Estrogen Receptor (ESR1), esr1 (gene 259252) (UniProt P57717). As to the kind of experiment: ATG_zfER1_XSP1: Attagene TRANS-FACTORIAL Multi-Species (XSP1) HepG2 Assay for zebrafish Estrogen Receptor (ESR1) (AID 2283772). The method, boiled down:
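Trans-activation readout: transfected zebrafish ER-Gal4 drives a UAS reporter in human HepG2 liver cells. After 24 h compound exposure (medium containing 3 nM 6-alpha-fluorotestosterone), induced reporter transcripts were quantified by RT-PCR with capillary electrophoresis, relative to DMSO.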

In assay [10] the test system is zebrafish Estrogen Receptor (ESR2B), gene 317733. As to the kind of experiment: ATG_zfER2b_XSP1: Attagene TRANS-FACTORIAL Multi-Species (XSP1) HepG2 Assay for zebrafish Estrogen Receptor (ESR2B) (AID 2283773). Put shortly:
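HepG2 cells transiently transfected with GAL4-UAS reporter units for chimeric zebrafish ER2b-Gal4, with 3 nM 6-alpha-fluorotestosterone present; reporter mRNA measured 24 h after dosing by RT-PCR and capillary electrophoresis, gain versus DMSO.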

In assay [11] the test system is frog Estrogen Receptor (ESR1), gene 398734. The assay is described as follows: ATG_frER1_XSP1: Attagene TRANS-FACTORIAL Multi-Species (XSP1) HepG2 Assay for frog Estrogen Receptor (ESR1) (AID 2283777). The method, boiled down:
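HepG2 cells transiently transfected with frog ER–GAL4 chimera and GAL4-UAS reporter, with 3 nM 6-alpha-fluorotestosterone present; 24 h dosing, reporter mRNA quantified by RT-PCR and capillary electrophoresis, gain of signal versus DMSO.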

Assay [12] concerns zebrafish Estrogen Receptor (ESR2A), gene 317734. As to the kind of experiment: ATG_zfER2a_XSP1: Attagene TRANS-FACTORIAL Multi-Species (XSP1) HepG2 Assay for zebrafish Estrogen Receptor (ESR2A) (AID 2283778). The method, boiled down: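 HepG2 cells transiently transfected with GAL4-UAS reporter units driven by a zebrafish ESR2A–Gal4 chimera; 24 h compound exposure with 3 nM 6-alpha-fluorotestosterone present. Reporter mRNA measured by RT-PCR with fluorescent capillary electrophoresis, fitted positive versus DMSO.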

In assay [13] the target is chicken Estrogen Receptor (ESR1), ESR1 (gene 396099) (UniProt P06212). As to the kind of experiment: ATG_chERa_XSP1: Attagene TRANS-FACTORIAL Multi-Species (XSP1) HepG2 Assay for chicken Estrogen Receptor (ESR1) (AID 2283779). Put shortly: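 HepG2 cells transiently transfected with GAL4-UAS reporter units for chimeric chicken ERα-Gal4, dosed 24 h with 3 nM 6-alpha-fluorotestosterone present. Reporter mRNA by RT-PCR and capillary electrophoresis; gain-of-signal fit versus DMSO.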
Chain of chicken Estrogen Receptor (ESR1), ESR1 (gene 396099) (P06212 whole entry, looked up, the tested form may be a part): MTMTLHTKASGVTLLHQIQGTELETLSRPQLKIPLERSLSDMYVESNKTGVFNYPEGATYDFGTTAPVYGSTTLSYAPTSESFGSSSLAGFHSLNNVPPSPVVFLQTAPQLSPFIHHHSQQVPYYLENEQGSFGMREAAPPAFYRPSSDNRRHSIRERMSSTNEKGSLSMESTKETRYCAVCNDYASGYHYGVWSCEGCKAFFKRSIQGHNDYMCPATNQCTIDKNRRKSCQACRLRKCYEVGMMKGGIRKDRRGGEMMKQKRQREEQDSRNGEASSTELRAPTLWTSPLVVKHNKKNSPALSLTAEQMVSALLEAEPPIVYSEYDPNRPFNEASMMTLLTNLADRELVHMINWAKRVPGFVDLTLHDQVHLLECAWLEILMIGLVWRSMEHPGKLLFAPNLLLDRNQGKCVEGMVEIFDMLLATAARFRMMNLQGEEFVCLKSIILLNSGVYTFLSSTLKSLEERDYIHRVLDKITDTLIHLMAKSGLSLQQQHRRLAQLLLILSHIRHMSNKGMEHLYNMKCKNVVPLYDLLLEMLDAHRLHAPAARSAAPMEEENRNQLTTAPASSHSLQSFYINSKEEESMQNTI

The test system of assay [14] is turtle Estrogen Receptor (ESR1), gene 101933533. The assay is described as follows: ATG_trERa_XSP1: Attagene TRANS-FACTORIAL Multi-Species (XSP1) HepG2 Assay for turtle Estrogen Receptor (ESR1) (AID 2283781). The method, boiled down: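 Turtle ERa as a GAL4 chimera in transiently transfected HepG2 cells; reporter mRNA quantified 24 h after dosing by RT-PCR and capillary electrophoresis. 3 nM 6-alpha-fluorotestosterone present; gain of signal versus DMSO.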

Assay [15] in a line: ArunA_NOG_NeuriteLength: ArunA Biomedical's Neurite Outgrowth (NOG) Assay for Neurite Length (AID 2283757). Put shortly:
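Differentiated human H9-derived neurons were exposed for 48 h from seeding, then stained with Hoechst and βIII-tubulin. Automated high-content imaging gave total neurite length per valid neuron, counting processes >10 um. Loss of signal was scored versus DMSO.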

A short description of assay [16]: ArunA_NOG_NeuritesPerNeuron: ArunA Biomedical's Neurite Outgrowth (NOG) Assay for Neurites Per Neuron (AID 2283758). The method, boiled down: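 Differentiated human H9-derived neurons exposed to chemicals for 48 h from seeding, then stained with Hoechst and βIII-tubulin/DyLight 488. Automated imaging counted neurites (processes >10 um) per valid neuron; loss of signal versus DMSO scored.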

The nature of assay [17]: ArunA_NOG_BranchPointsPerNeurite: ArunA Biomedical's Neurite Outgrowth (NOG) Assay for Branch Points Per Neurite (AID 2283759). The method, boiled down: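 Automated image analysis traced neurites (processes >10 um) from valid cell bodies after Hoechst and βIII-tubulin staining. hNN cells from H9 embryonic stem cells, 48 h exposure. Fitted bidirectionally against DMSO.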

Chain of Luciferin 4-monooxygenase (Photinus pyralis) (P08659 whole entry, looked up): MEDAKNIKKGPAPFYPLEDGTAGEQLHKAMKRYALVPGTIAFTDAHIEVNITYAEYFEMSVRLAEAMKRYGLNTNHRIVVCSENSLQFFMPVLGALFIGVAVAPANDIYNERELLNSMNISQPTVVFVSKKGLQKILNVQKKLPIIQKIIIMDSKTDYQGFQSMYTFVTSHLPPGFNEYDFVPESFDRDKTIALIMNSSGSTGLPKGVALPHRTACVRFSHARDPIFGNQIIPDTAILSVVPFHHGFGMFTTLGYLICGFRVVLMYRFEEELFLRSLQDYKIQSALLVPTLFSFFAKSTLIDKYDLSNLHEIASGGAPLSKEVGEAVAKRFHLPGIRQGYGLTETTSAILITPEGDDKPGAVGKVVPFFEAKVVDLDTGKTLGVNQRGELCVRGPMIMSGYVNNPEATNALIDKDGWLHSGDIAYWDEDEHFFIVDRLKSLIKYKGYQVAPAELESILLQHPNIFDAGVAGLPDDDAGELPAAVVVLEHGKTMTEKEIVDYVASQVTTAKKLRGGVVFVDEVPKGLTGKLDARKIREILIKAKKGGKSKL
Chain of AR (gene 367) (P10275 whole entry, looked up): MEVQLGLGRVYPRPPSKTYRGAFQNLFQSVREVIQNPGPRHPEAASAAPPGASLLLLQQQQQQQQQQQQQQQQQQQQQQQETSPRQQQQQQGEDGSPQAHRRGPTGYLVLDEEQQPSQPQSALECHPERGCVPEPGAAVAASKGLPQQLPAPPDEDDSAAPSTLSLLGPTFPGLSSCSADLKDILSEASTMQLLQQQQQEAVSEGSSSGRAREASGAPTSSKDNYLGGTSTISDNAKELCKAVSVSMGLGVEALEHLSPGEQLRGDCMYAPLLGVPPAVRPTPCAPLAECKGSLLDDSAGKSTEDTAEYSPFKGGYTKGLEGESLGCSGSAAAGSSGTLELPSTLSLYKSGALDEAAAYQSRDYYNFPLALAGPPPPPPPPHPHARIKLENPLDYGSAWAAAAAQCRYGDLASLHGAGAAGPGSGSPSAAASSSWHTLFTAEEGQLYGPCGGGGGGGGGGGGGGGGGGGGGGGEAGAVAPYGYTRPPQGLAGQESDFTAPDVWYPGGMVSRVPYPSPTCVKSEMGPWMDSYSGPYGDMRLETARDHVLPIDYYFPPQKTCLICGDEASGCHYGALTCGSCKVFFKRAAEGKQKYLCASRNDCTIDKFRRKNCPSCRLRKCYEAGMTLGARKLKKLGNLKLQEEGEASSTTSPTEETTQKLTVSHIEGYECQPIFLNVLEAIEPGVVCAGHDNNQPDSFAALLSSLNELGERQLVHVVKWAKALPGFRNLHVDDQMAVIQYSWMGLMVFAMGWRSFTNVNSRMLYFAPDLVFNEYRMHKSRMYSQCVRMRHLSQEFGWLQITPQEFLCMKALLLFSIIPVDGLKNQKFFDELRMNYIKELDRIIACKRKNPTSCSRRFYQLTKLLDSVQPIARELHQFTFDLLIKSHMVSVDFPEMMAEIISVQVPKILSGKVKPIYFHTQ
Chain of zebrafish Estrogen Receptor (ESR1), esr1 (gene 259252) (P57717 whole entry, looked up, the tested form may be a part): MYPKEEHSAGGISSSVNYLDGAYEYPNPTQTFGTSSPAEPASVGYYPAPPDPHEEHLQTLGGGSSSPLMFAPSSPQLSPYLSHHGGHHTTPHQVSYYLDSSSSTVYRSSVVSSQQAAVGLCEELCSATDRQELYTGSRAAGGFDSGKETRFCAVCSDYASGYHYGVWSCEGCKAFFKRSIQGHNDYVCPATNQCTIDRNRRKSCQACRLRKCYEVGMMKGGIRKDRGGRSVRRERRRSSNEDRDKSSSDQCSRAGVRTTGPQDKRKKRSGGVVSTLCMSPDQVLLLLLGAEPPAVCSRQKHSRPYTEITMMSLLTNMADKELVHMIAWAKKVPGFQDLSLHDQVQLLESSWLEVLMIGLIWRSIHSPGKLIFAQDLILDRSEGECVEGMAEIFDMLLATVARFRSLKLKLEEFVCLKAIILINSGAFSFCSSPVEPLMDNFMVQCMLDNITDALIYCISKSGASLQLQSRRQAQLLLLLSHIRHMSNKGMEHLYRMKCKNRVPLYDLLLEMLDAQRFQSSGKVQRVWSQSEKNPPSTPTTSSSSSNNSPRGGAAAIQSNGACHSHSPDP

As to `COC(=O)Nc1nc2ccccc2[nH]1`, the result (in assay [1]; with AR (gene 367); in assay [4]) was inactive. The AC50 in [2] was 17 µM (active); in assay [3], 16.5 µM (active).

Take `CN(C)C(=O)Nc1ccc(Cl)cc1`: the call in [1], in assay [5], in assay [3] and in assay [4] was inactive. Moreover, the AC50 in assay [2] is 50 µM (active).

Take `CN(C)c1ccccc1`: the result in [1] and in assay [2] was inactive.

On to `CCCCC(CC)COC(=O)c1ccc(C(=O)OCC(CC)CCCC)c(C(=O)OCC(CC)CCCC)c1` (centres undefined), for which the molecule was called inactive (in assay [1]; in assay [2]; with AR (gene 367)).

With `CN(C)[C@@H]1C(=O)C(C(N)=O)=C(O)[C@@]2(O)C(=O)C3=C(O)c4c(O)cccc4[C@@](C)(O)[C@H]3C[C@@H]12`, in [1], the call was inactive.

For `Cc1ccc(N=C=O)cc1N=C=O`, the AC50 in assay [1] is 22.6 µM (active); in [5], 25.1 µM (active); in assay [2], 24 µM (active).

For the molecule `C[C@]12C=CC3=C4CCC(=O)C=C4CC[C@H]3[C@@H]1CC[C@@H]2O`, the molecule was classed as inactive in assay [1], in assay [9], in [10], in [2], in [11] and in assay [12]. The outcome in assay [13] and in assay [14] was inactive. Also, the concentration at half-maximal activity (AC50) in [6] was 0.00303 µM (active); in assay [7], 0.0124 µM (active); in assay [8], 0.0325 µM (active); with AR (gene 367) it was 0.000293 µM (active).

Consider `Cc1cc(N=Nc2ccccc2C)ccc1N`, for which the AC50 in [1] is 3.76 µM (active); in assay [2], 42.2 µM (active); in assay [3], 50 µM (active).

Turning to `[Cl-].[Cl-].[Hg+2]`, the AC50 is 10.4 µM (active) in assay [1]; 4.59 µM (active) in assay [5]; 5.66 µM (active) in assay [2]; 16.9 µM (active) in assay [3]; 1.36 µM (active) in [4].

As to `Oc1ccc2ccc3cccc4ccc1c2c34`, the result in assay [15], in [16] and in [4] was inactive. The AC50 in [1] was 48 µM (active); in assay [5] it was 83.3 µM (active); in [2], 74.6 µM (active); in assay [3] it was 79.6 µM (active).

Turning to `N#CC(Br)(Br)C(N)=O`, the result in [1], in assay [2] and in [3] was inactive.

On to `CCOC(=O)[C@]1(c2ccccc2)Oc2ccccc2[C@@H]1N`, for which the molecule was classed as inactive in assay [1] and in assay [3]. Also, the figures for the AC50 in [5] and in [2] were 69.4 µM (active) and 65 µM (active), respectively.

With `Nc1cc(Cl)cc(C(=O)O)c1Cl`, the outcome in [1], in assay [2] and in [3] was inactive.

On to `Cc1cccc(N)c1N`, for which the results for the AC50 in assay [1] and in assay [4] were 35.7 µM (active) and 75.7 µM (active), respectively. Besides, the result in assay [2] and in assay [3] was inactive.

For `Cc1ccc(N)c(N)c1`, the AC50 in [1] was 0.334 µM (active); in [2], 50 µM (active); in assay [3], 6.06 µM (active); in assay [4], 26.9 µM (active).

In the case of `O=P(OCCCl)(OCCCl)OCCCl`, the call in [15], in assay [16], in assay [17], in assay [3] and in [4] was inactive.
